Measurements from PubChem BioAssay.

molecular target: Tumor necrosis factor receptor superfamily member 10B (Homo sapiens) (UniProt O14763); experiment: caspase-8 TRAIL sensitization, hit retest, confirmation, cell-based, NB7+caspase-8, with/without TRAIL, luminescence panel (AID 651596); details: NB7 neuroblastoma + caspase-8, TRAIL sensitization, luminescence viability, with TRAIL, mean of runs, at 10 µM, stronger effect = higher value
Sequence (O14763 whole entry, looked up): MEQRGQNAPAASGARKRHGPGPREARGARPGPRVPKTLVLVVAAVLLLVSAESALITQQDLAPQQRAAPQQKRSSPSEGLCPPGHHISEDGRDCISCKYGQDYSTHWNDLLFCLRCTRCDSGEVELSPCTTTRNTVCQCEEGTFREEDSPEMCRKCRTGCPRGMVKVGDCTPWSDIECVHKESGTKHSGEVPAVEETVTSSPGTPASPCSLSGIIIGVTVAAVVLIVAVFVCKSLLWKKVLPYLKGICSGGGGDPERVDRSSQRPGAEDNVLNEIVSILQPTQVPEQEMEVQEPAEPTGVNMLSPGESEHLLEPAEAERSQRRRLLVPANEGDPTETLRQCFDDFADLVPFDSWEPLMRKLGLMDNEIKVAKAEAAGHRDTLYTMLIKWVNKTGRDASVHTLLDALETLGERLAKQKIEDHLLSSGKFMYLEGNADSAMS

Row | Structure (SMILES) | activity
1 | O=C(/C=C/c1ccccc1)Nc1ccc2c(c1)C(=O)NC2=O | 14.6%
2 | COc1ccc(NC(=O)c2cc3ccc(O)cc3o/c2=N\O)cc1 | 77.8%
3 | O=C(N/N=C/c1cc(O)ccc1[N+](=O)[O-])c1ccc2c(c1)OCCO2 | 91%
4 | Cc1ccc(Nc2nc(N)nc(CCl)n2)c(C)c1 | 98.9%
5 | CCC(C)N(CC(=O)Nc1cccc(C)c1C)C(=O)CCl (stereo not drawn) | 99.5%
6 | Cc1ccccc1-c1nc2sc3c(c2c(=O)n1N)CCCC3 | 44%
7 | O=C(c1ccncc1)N1CCN(c2cc(-c3ccccc3)nc3cc(-c4cccc(Cl)c4)nn23)CC1 | -0.725%
8 | c1cc(-c2cc3cc(N4CCOCC4)ccc3o2)cs1 | 77.3%
9 | COc1ccc(-c2nc3ccccc3[nH]2)cc1 | 89%
10 | COc1ccc(C2C(C(=O)N3CCC(C)CC3)c3ccccc3C(=O)N2C)cc1 (stereo not drawn) | 67.2%
11 | O=C(Nc1ccc2c(c1)OCO2)N1CCN(Cc2ccco2)CC1 | 78.8%
12 | S=c1nc[nH]c2c1ncn2C1CCCO1 (stereo not drawn) | 17.8%
13 | Cc1ccc(-c2cc(-c3ccccc3)no2)c(O)c1 | 71.8%
14 | O=C(Nc1nc2cc3c(cc2s1)OCCO3)c1cccs1 | 66.6%
15 | O=C(Nc1cccc(O)c1)c1noc2c1CCc1ccccc1-2 | 76.6%
16 | CC(C)CC(/C(O)=C(\C#N)c1nc2ccccc2[nH]1)N1C(=O)c2ccccc2C1=O (stereo not drawn) | 66.3%
17 | C/C(=N\Nc1nc(C)cc(-c2ccccc2)n1)c1cccc(N)c1 | 41.5%
18 | COc1ccc(C(=O)/C=C/Nc2cc(C)ccn2)cc1 | 66.9%
19 | CSc1ccc(C2NC(=O)c3ccccc3N2)cc1 (stereo not drawn) | 31.3%
20 | CCc1ccc(OCc2nc(-c3ccccn3)no2)c(Br)c1 | 50%

Row | Structure (SMILES) | activity
21 | COC(=O)c1ccc(-c2nc3ccccc3[nH]2)cc1 | 80.7%
22 | O=C(Nc1nc2ccccc2[nH]1)c1ccc([N+](=O)[O-])cc1 | 53.4%
23 | Cc1cc(NC(=O)c2ccc3c(c2)OCO3)no1 | 46.2%
24 | N=NC(=O)c1ccccc1Nc1c(O)[nH]c2ccccc12 | 93.5%
25 | C=CCNC(=O)c1ccc2c3n(nc2c1)-c1ccccc1CO3 | 89.8%
26 | CCCCOc1ccc(-c2nc(=S)[nH][nH]2)cc1 | 67.1%
27 | CCc1ccc(CNC(=O)Cc2ccc(NC(=O)C3=C(C)OCCS3)cc2)cc1 | 58.8%
28 | COc1ccc(-c2cn3cc(C)ccc3n2)cc1Br | 82.2%
29 | CN(C)c1cccc(C(=O)Nc2nc3ccccc3[nH]2)c1 | 90.2%
30 | O=C(/C=C/c1ccc(Cl)cc1Cl)N1CCc2ccccc21 | 47.9%
31 | Cc1cccc(N2CCN(C(=S)Nc3ccc4nc(N5CCN(C)CC5)cc(C)c4c3)CC2C)c1 (stereo not drawn) | 75.8%
32 | Cc1ccc(CS(=O)(=O)c2ncc(Cl)c(C(=O)Nc3nnc(C(C)C)s3)n2)cc1 | 67.5%
33 | COc1cccc2sc3ccc(C#CC4(O)CCCCC4)cc3c(=O)c12 | 46.1%
34 | COC(=O)CSc1nc2cc(OC)ccc2cc1C#N | 75.6%
35 | N#Cc1c(C#N)c(SSc2c(C#N)c(C#N)c(N)n2-c2ccccc2)n(-c2ccccc2)c1N | -0.075%
36 | Nc1c(C(=O)N2CCOCC2)sc2nc3c(cc12)CCCC3 | 67.5%
37 | C/C(=N\NC(=O)c1ccc(O)cc1)c1cccc(NC(=O)c2ccccc2C)c1 | 59.9%
38 | CC(=C/c1ccccc1)/C=N/NC(=O)c1ccccn1 | 87.2%
39 | Cc1cc(NCCCn2ccnc2)n2ncc(-c3ccc(Cl)cc3)c2n1 | 45.8%

test system: not listed separately; experiment: as above; details: NB7 neuroblastoma + caspase-8, without TRAIL, luminescence viability, without TRAIL, mean of runs, at 10 µM; in the data active means activity above about 50%; inactive means the rest

Row | Structure (SMILES) | activity
40 | O=C(/C=C/c1ccccc1)Nc1ccc2c(c1)C(=O)NC2=O | 19.9%
41 | COc1ccc(NC(=O)c2cc3ccc(O)cc3o/c2=N\O)cc1 | 77.1%
42 | O=C(N/N=C/c1cc(O)ccc1[N+](=O)[O-])c1ccc2c(c1)OCCO2 | 87.7%
43 | Cc1ccc(Nc2nc(N)nc(CCl)n2)c(C)c1 | 98.6%
44 | CCC(C)N(CC(=O)Nc1cccc(C)c1C)C(=O)CCl (stereo not drawn) | 99.3%
45 | Cc1ccccc1-c1nc2sc3c(c2c(=O)n1N)CCCC3 | 46%
46 | O=C(c1ccncc1)N1CCN(c2cc(-c3ccccc3)nc3cc(-c4cccc(Cl)c4)nn23)CC1 | -15.8%
47 | c1cc(-c2cc3cc(N4CCOCC4)ccc3o2)cs1 | 67.4%
48 | COc1ccc(-c2nc3ccccc3[nH]2)cc1 | 90.7%
49 | COc1ccc(C2C(C(=O)N3CCC(C)CC3)c3ccccc3C(=O)N2C)cc1 (stereo not drawn) | 68.5%
50 | O=C(Nc1ccc2c(c1)OCO2)N1CCN(Cc2ccco2)CC1 | 75.2%
51 | S=c1nc[nH]c2c1ncn2C1CCCO1 (stereo not drawn) | 47.4%
52 | Cc1ccc(-c2cc(-c3ccccc3)no2)c(O)c1 | 60.2%
53 | O=C(Nc1nc2cc3c(cc2s1)OCCO3)c1cccs1 | 64.6%
54 | O=C(Nc1cccc(O)c1)c1noc2c1CCc1ccccc1-2 | 67.1%
55 | CC(C)CC(/C(O)=C(\C#N)c1nc2ccccc2[nH]1)N1C(=O)c2ccccc2C1=O (stereo not drawn) | 61.7%
56 | C/C(=N\Nc1nc(C)cc(-c2ccccc2)n1)c1cccc(N)c1 | 32.7%
57 | COc1ccc(C(=O)/C=C/Nc2cc(C)ccn2)cc1 | 52.5%
58 | CSc1ccc(C2NC(=O)c3ccccc3N2)cc1 (stereo not drawn) | 45.8%
59 | CCc1ccc(OCc2nc(-c3ccccn3)no2)c(Br)c1 | 46.4%

Row | Structure (SMILES) | activity
60 | COC(=O)c1ccc(-c2nc3ccccc3[nH]2)cc1 | 84.4%
61 | O=C(Nc1nc2ccccc2[nH]1)c1ccc([N+](=O)[O-])cc1 | 35%
62 | Cc1cc(NC(=O)c2ccc3c(c2)OCO3)no1 | 48.3%
63 | N=NC(=O)c1ccccc1Nc1c(O)[nH]c2ccccc12 | 92.1%
64 | C=CCNC(=O)c1ccc2c3n(nc2c1)-c1ccccc1CO3 | 90.5%
65 | CCCCOc1ccc(-c2nc(=S)[nH][nH]2)cc1 | 66.6%
66 | CCc1ccc(CNC(=O)Cc2ccc(NC(=O)C3=C(C)OCCS3)cc2)cc1 | 59%
67 | COc1ccc(-c2cn3cc(C)ccc3n2)cc1Br | 77.3%
68 | CN(C)c1cccc(C(=O)Nc2nc3ccccc3[nH]2)c1 | 78.5%
69 | O=C(/C=C/c1ccc(Cl)cc1Cl)N1CCc2ccccc21 | 51.4%
70 | Cc1cccc(N2CCN(C(=S)Nc3ccc4nc(N5CCN(C)CC5)cc(C)c4c3)CC2C)c1 (stereo not drawn) | 98%
71 | Cc1ccc(CS(=O)(=O)c2ncc(Cl)c(C(=O)Nc3nnc(C(C)C)s3)n2)cc1 | 59.3%
72 | COc1cccc2sc3ccc(C#CC4(O)CCCCC4)cc3c(=O)c12 | 45.8%
73 | COC(=O)CSc1nc2cc(OC)ccc2cc1C#N | 70%
74 | N#Cc1c(C#N)c(SSc2c(C#N)c(C#N)c(N)n2-c2ccccc2)n(-c2ccccc2)c1N | 72.1%
75 | Nc1c(C(=O)N2CCOCC2)sc2nc3c(cc12)CCCC3 | 63.5%
76 | C/C(=N\NC(=O)c1ccc(O)cc1)c1cccc(NC(=O)c2ccccc2C)c1 | 61.3%
77 | CC(=C/c1ccccc1)/C=N/NC(=O)c1ccccn1 | 85.2%
78 | Cc1cc(NCCCn2ccnc2)n2ncc(-c3ccc(Cl)cc3)c2n1 | 48.5%
